We go through 35 compounds from PubChem BioAssay.

This assay can be described thus: hepatitis C replication reporter changes, two-sided – Huh7 cells, luciferase reporter, HCV replication inhibitor project, primary screen (AID 1109).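 Note: huh7 hepatoma cells harbouring a luciferase neomycin HCV replicon reporter; luciferase luminescence as measure of HCV replicon replication; test concentration not given here.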 The settings on record: Huh7 HCV replicon luciferase reporter, 48 h; higher = more signal. In general terms: Reporter assays use an easily measured gene product as a stand-in for the process of interest.
In the case of `COC(=O)[C@@]1(Cc2ccccc2)[C@H]2c3cc(C(=O)N4CCCC4)[nH]c3C[C@H]2CN1C(=O)c1ccccc1`, the z-score is -0.151.
Next, `O=C(O)[C@H](Cc1ccccc1)n1cc(-c2ccccn2)nn1`: 0.107; `O=C1O[C@@H](c2ccccc2)[C@@H](c2ccccc2)N2[C@@H](c3ccccc3OCCO)[C@]3(C(=O)Nc4ccc(C#CCCO)cc43)[C@@H](C(=O)N3CCN(c4ncccn4)CC3)[C@H]12`: -1.71; `COc1ccc([Si](C)(C)[C@@H]2[C@@H](CCO)O[C@]3(C(=O)N(Cc4cccc(N5C(=O)c6ccccc6Oc6ccccc65)c4)c4ccccc43)[C@H]2C)cc1`: -4.56.
Next, `CN(C)CCCN1C(=O)[C@@]2(c3ccc([N+](=O)[O-])cc3)CC(=O)N(CC34CC5CC(CC(C5)C3)C4)[C@@H]2c2ccc(CO)cc21`: -1.49; `C[C@]12C(=O)N(CCCCCCO)[C@@H]3C(=O)N(c4ccc(Cl)cc4)CC=CC31O[C@@H]1/C=C\CCCOC(=O)C12` (stereo not given in full): -0.67; `CC1CC/C=C\[C@H]2OC34C=CCN(c5ccc6ccccc6c5)C(=O)[C@H]3N(C(CO)C(C)C)C(=O)[C@@H]4C2C(=O)O1` (stereo not given in full): -0.957.
On to `O=C1O[C@@H](c2ccccc2)[C@@H](c2ccccc2)N2[C@@H](c3ccc(O)cc3)[C@]3(C(=O)Nc4ccc(C#CC5=CCCCC5)cc43)[C@@H](C(=O)N3CCN(c4ncccn4)CC3)[C@H]12`, for which the z-score was -1.9.
The result for `C[C@H]1ON(c2ccc(C(=O)OC(C)(C)C)cc2)[C@@H](c2ccc(O)cc2)[C@@H]1C(=O)N1C(=O)OC[C@@H]1c1ccccc1` reads -3.09; that for `CCOC(=O)C[C@H]1[C@H](OC(=O)Cc2ccc3c(c2)OCO3)[C@@H](NC(=O)C2CCCCC2)c2cc(OCCCO)ccc2N1C(=O)c1ccc2ccccc2n1`, -1.27; that for `CN1C(=O)C2C=CC(C(O)c3c(F)cccc3Cl)N(Nc3ccccc3)C2C1=O` (stereo not given), -0.659.
`COCCCNC(=O)[C@]1(Cc2ccccc2CN=[N+]=[N-])N=C(c2ccc(OCCCO)cc2)O[C@@H]1c1ccccc1`: the z-score was -3.18.
As to `[N-]=[N+]=NCc1ccccc1C[C@@]1(C(N)=O)N=C(c2ccc(OCCCO)cc2)O[C@@H]1c1ccccc1CN=[N+]=[N-]`, the z-score is -1.55.
On to `COC(=O)[C@@]1(Cc2ccc(OC)cc2)[C@H]2c3cc(C(=O)N4CCCC4)n(CCc4cc5ccccc5[nH]4)c3C[C@H]2CN1C(=O)c1ccccc1`, for which the z-score is -1.85.
Next, `COCCOC(=O)N1C(=O)[C@@]2(c3cc(C#Cc4ccc(OC)cc4)ccc31)[C@H](C(=O)NC[C@H](O)c1ccccc1)[C@H]1C(=O)O[C@H](c3ccccc3)[C@H](c3ccccc3)N1[C@@H]2c1ccc(O)cc1`: -1.45; `C=CC[C@@]12N=C(c3ccc(OCCCO)cc3)O[C@@H]1c1ccccc1N(CCS(=O)(=O)c1ccccc1)C2=O`: -0.925; `C=CCN1C(=O)[C@]2(CC=C)N=C(c3ccc(OCCCO)cc3)O[C@@H]2c2ccccc21`: -2.63.
Next, `Cc1ccc(S[C@]2(C(=O)NCC(C)C)CC(=O)N(Cc3ccccc3Cl)[C@@H]2c2ccc(CO)cc2I)cc1`: -1.55; `COc1ccccc1CN1C(=O)c2ccccc2[C@](Cc2ccccc2I)(C(=O)NC(C)C)[C@@H]1c1ccc(CO)cc1`: -2.22.
The result for `CCOc1cc(C(O)C2C=CC3C(=O)N(C4CCCCC4)C(=O)C3N2Nc2ccc(OC)cc2)ccc1O` (stereo not given) reads -0.352; that for `COCCOC(=O)N1C(=O)[C@@]2(c3cc(C#Cc4ccc(OC)cc4)ccc31)[C@H](C(=O)N1CCCCCCC1)[C@H]1C(=O)O[C@H](c3ccccc3)[C@H](c3ccccc3)N1[C@@H]2c1ccc(O)cc1`, -0.949; that for `C=C(C(=O)CC[C@H](OC(=O)c1cccnc1)c1ccc(CO)o1)C(C)C`, -1.43.
`COC(=O)[C@H](Cc1ccccc1)N1CC(/C=C/C2CC2)=C[C@@H]1[C@@H](O)Cc1ccccc1`: the z-score was -1.33.
As to `COC(=O)[C@@]1(Cc2ccc(OC)cc2)[C@H]2c3cc(C(=O)N(C)C)n(Cc4nc5ccccc5[nH]4)c3C[C@H]2CN1C(=O)c1ccccc1`, the z-score is -1.81.
The result for `CN(C)C(=O)[C@]1(CCC(=O)OC(C)(C)C)N=C(c2ccc(OCCCO)cc2)O[C@@H]1c1ccccc1` reads 0.381; that for `COCCOC(=O)N1C(=O)[C@@]2(c3cc(C#CC4(O)CCCCCC4)ccc31)[C@H](C(N)=O)[C@H]1C(=O)O[C@H](c3ccccc3)[C@H](c3ccccc3)N1[C@@H]2c1ccccc1OCCO`, -3.3.
The result for `Cc1ccc(S[C@]2(C(=O)NCC(F)(F)F)CC(=O)N(Cc3ccccc3)[C@@H]2c2ccc(CO)cc2)cc1` reads -1.54; that for `COCCCNC(=O)[C@@]1(Sc2ccc(C)cc2)CC(=O)N(C2Cc3ccccc3C2)[C@@H]1c1ccc(CO)cc1I`, -1.05; that for `C=CC[C@]1(C(=O)N(C)C)N=C(c2ccc(OCCCO)cc2)O[C@H]1c1ccccc1N=[N+]=[N-]`, -0.277.
For `CCOC(=O)C1=CC[C@@H](c2ccccc2C(F)(F)F)N(S(=O)(=O)c2ccc(C)cc2)C1`, the z-score is -2.98.
Next, `CC(C)C(O)C1C=CC2C(=O)N(C)C(=O)C2N1N(c1ccccc1)c1ccccc1` (stereo not given): 0.865; `CCOC(=O)C1=CC[C@@H](c2ccc([N+](=O)[O-])cc2)N(S(=O)(=O)c2ccc(C)cc2)[C@H]1c1ccccc1`: -1.55.
Next, `[N-]=[N+]=NCc1ccccc1C[C@@]1(C(=O)N2CCCCC2)N=C(c2ccc(OCCCO)cc2)O[C@@H]1c1ccccc1N=[N+]=[N-]`: -1.04; `C=C(/C(=C/C[C@@H](OC(=O)c1ccncc1)c1ccccc1OCCO)c1cc(C(=O)OC)ccc1OC)C(C)C`: -2.
The result for `COCCOC(=O)N1C(=O)[C@@]2(c3cc(C#CC4(O)CCCCCC4)ccc31)[C@H](C(N)=O)[C@H]1C(=O)O[C@H](c3ccccc3)[C@H](c3ccccc3)N1[C@@H]2c1ccc(O)cc1` reads -1.39.
